In the library only some 3.1% were active in any assay of this set; here they are far more common.
BRCA1 expr up: qHTS Assay to Identify Small Molecule Activators of BRCA1 Expression. Potency, µM (highest dose often 46.1 µM), hits mostly activators. AID 624202, 2012. MCF7-BRCA1-FFLuc reporter, luminescence, 48 h; response scale: scaled: vehicle 0%, 10 µM genistein 100%. 1.1% of 380,000 active; note: nearly all actives have a fitted effect of over 80% in size
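Activators of BRCA1 expression were detected as increased firefly luciferase luminescence in engineered MCF7 cells after 48 h compound incubation. Signals were scaled to genistein 10 microM as full activation.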
ELG1 repair inh: qHTS screen for small molecules that inhibit ELG1-dependent DNA repair in human embryonic kidney (HEK293T) cells expressing luciferase-tagged ELG1; HEK293T ELG1-luciferase reporter, luminescence, 16 h; DNA damage induced by 5-fluorouridine; Potency, µM (highest dose often 46.1 µM), usual class: inhibitors; 2.3% of 330,000 active; AID 504467, 2011; note: nearly all actives have a fitted effect of over 55% in size
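HEK293T cells expressing luciferase-tagged ELG1 (2,000/well) received 5-Fluorouridine plus compound or DMSO for 16 hr at 37 °C. Luciferase was read by ONE-Glo luminescence after 30 min at room temperature.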
Nrf2 ARE act: qHTS of Nrf2 Activators; AREc32 ARE-luciferase reporter (MCF7-derived line), luminescence, 24 h; 0.31% of 410,000 active; Potency, µM (titrated, usually from 46.1 µM), usual class: activators; AID 624171, 2012; note: nearly all actives have a fitted effect of over 65% in size
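AREc32 cells carrying an ARE-driven firefly luciferase, 1000 cells/well in OPTI-MEM with 5% FBS, dosed after overnight attachment and incubated 24 hr at 37 deg C. Steady-Glo luminescence read after 30 min at RT.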
IL2 activator: qHTS of IL-2 Activators; 0.065% of 360,000 active; activation, % (series mostly up to about 46 µM); IL-2 activation reporter assay, cell-based qHTS; stimulated with anti-CD3/CD4/CD28 beads; in transgenic mouse T cells; in the data active = activation above about 50%; inconclusive = mostly about 30% to 49%
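Readout is EGFP and DsRed signal by fluorescent plate cytometry after 18 h at 37 degrees C. Transgenic mouse T cells (750/well) received compound for 60 min before bead stimulation (anti-CD3, anti-CD4, anti-CD28); memory T cells served as non-tolerant control.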
A number is an active result; – = inactive; ? = inconclusive; · = not tested or not shown; ! = not confirmed by another sample. Unless noted, calls come from the whole dose curve; as a rule, active = well fitted curve in the direction sought with a large enough effect; inconclusive = small, poorly fitted or top-dose-only effect, or another doubt; inactive = no such curve, though single readings can be large; an effect the other way counts as inactive or inconclusive.

SMILES | BRCA1 expr up | ELG1 repair inh | Nrf2 ARE act | IL2 activator
O=C(Nc1ccc(F)c(Cl)c1)Nc1nnc([C@H]2C[C@H](O)[C@@H](CO)O2)s1 | 11µM | · | – | –
COc1ccc(C(=O)NCC(c2ccc3c(c2)OCO3)N2CCOCC2)cc1OC (centres undefined) | · | · | – | ·
O=C1C2C3c4ccccc4C(c4ccccc43)C2c2nc3ccccc3n21 (centres undefined) | – | 16µM | – | –
Cc1cccc(C)c1NC(=O)C(C1CC1)n1c(-c2ccc(C(F)(F)F)cc2)nc2ccccc21 (centres undefined) | · | · | · | –
O=C(Cc1cccc([N+](=O)[O-])c1)Nc1cccc(C(=O)N2CCOCC2)c1 | – | – | – | –
CCOC(=O)[C@]12CCC=C1N(Cc1cccc3ccccc13)C(=O)[C@H](CC(=O)N1CCN(C(=O)C3CC3)CC1)C2 | – | · | – | –
O=C(Nc1cccc(S(=O)(=O)NC2=NCCC2)c1)c1cc(-c2ccco2)nc2ccccc12 | – | – | 10µM | –
Cc1ccc(N(C)C(=O)Cn2cnc3onc(-c4ccc(F)cc4)c3c2=O)cc1C | – | · | – | ·
Cc1cc(C(=O)NNc2ccccc2F)no1 | – | 6.5µM | – | –
CC(=O)Nc1cccc(-c2ccnc3c2CC(C)(C(=O)NCC2CC2)O3)c1 (centres undefined) | – | · | – | –
COc1ccc(C(C(=O)NC2CCCC2)N(C(=O)c2snc(C(N)=O)c2N)c2cccc(O)c2)cc1 (centres undefined) | – | 16µM | – | –
COc1ccccc1CCNC(=O)Cc1c(C)c2c(O)cc(C)cc2oc1=O | · | · | – | ·
Cc1ccc(C)c(N2CCN(C(=O)CCS(=O)(=O)c3cc(Br)cc4c3N(C(=O)C3CC3)CC4)CC2)c1 | · | · | – | ·
COc1cc(Br)cc(/C=C/c2ccc3cccc(O)c3n2)c1O | – | 7.3µM | ? | –
O=C(NCCc1csc(-c2cccnc2)n1)c1ccc(Br)o1 | – | 11.6µM | – | –
CCc1ccc2occ(CC(=O)Nc3ccc(OC)c(Cl)c3)c2c1 | – | · | – | ·
Cc1nn(C)c(C)c1NC(=O)CCSc1nc(-c2ccco2)cc(C(F)(F)F)n1 | – | – | – | –
O=C(Nc1cc(Br)ccc1O)c1cc(-c2ccc3c(c2)OCO3)on1 | 1.4µM | ? | – | –
O=C1COc2ccc(-c3csc(=Nc4ccc(OC(F)F)cc4)n3CC3CCCO3)cc2N1 (centres undefined) | – | ? | – | –
O=C(NC1CC1)c1cc(-c2ccco2)nc2ccccc12 | – | – | 13µM | –
O=C(O)/C=C/c1cccc(NS(=O)(=O)c2ccccc2)c1 | – | – | – | –
COc1cc(Cl)c(NC(=O)c2cc3ccccn3n2)c(OC)c1 | · | · | – | ·
Cc1c(C(=O)NC(C)c2ccccc2)sc2ncnc(N(C)C3CCCCC3)c12 (centres undefined) | · | · | – | ·
Cc1cc(C)n(C(N)=NC(=O)c2ccccc2)n1 | – | · | – | –
C[C@H](CO)N1C[C@H](C)[C@@H](CN(C)S(=O)(=O)c2cccs2)Oc2ccc(NS(=O)(=O)c3ccccc3)cc2C1=O | – | 9.2µM | – | –
SMILES | BRCA1 expr up | ELG1 repair inh | Nrf2 ARE act | IL2 activator
COc1ccc2[nH]c(=O)c(-c3nnn(-c4ccccc4)n3)cc2c1 | ? | ? | – | –
CC(C)(C)c1cc[n+](C2=C([O-])c3ccccc3C(=O)/C2=N\S(=O)(=O)c2ccccc2)cc1 | – | 14.6µM | – | –
CC1Cc2cc(S(=O)(=O)CCC(=O)Nc3ccc(F)cc3Cl)ccc2N1C(=O)C1CC1 (centres undefined) | · | · | – | ·
Cc1ncoc1C(=O)NC1CCCc2c1cnn2-c1cc(F)cc(F)c1 (centres undefined) | – | · | – | –
COc1cc(-c2nc(-c3ccc4c(c3)-c3ccccc3S4(=O)=O)c(-c3ccccc3)[nH]2)cc(OC)c1O | – | 4.6µM | – | –
CCOC(=O)c1sc(Nc2ccccc2Cl)nc1C | 8.9µM | ? | – | –
O=C(Nc1ccc(N2CCOCC2)c(S(=O)(=O)Nc2ccccc2Cl)c1)c1ccccc1 | – | 18.3µM | – | –
O=C(COc1ccc(Cl)cc1Cl)Nc1ccc(C(=O)OC2CCCCC2)cc1 | · | · | – | ·
Cc1csc2c(N3CCCCC3)ncnc12 | 11µM | ? | – | –
O=C(COC(=O)C1CC1)Nc1ccc(OC(F)F)cc1 | – | – | – | –
COCCCNC(=O)CSc1nc2cc3c(cc2c(=O)n1CCCCCC(=O)NCc1ccc(OC)cc1)OCO3 | · | · | – | ·
CCOc1cc(-c2noc(N)c2C#N)cc(OCC)c1OCC | – | – | ? | –
CCCS(=O)(=O)N1CC(=O)N(c2cc(C)cc(C)c2)C(C)(C(=O)NC2CCCCCC2)C1 (centres undefined) | · | · | – | ·
O=C(CN1C(=O)CCC1=O)c1ccc(-c2ccccc2)cc1 | 13µM | ? | – | –
CCOc1ccc(C(=O)CCC(=O)N(CC)CC(=O)NCc2cccs2)cc1 | – | ? | – | –
O=C(/C=C/c1ccc([N+](=O)[O-])cc1)Nc1cccc(S(=O)(=O)NC2=NCCCCC2)c1 | – | 15µM | – | –
CCN(C(=O)c1cc2c(=O)oc3ccccc3c2s1)c1ccc(C)c(C)c1 | – | · | – | ·
Cn1nc(CC(=O)Nc2cccc3ncccc23)c2ccccc2c1=O | – | 7.31µM | – | –
CC(C)(C)c1ccc2c(c1)OC(C(=O)N/N=C\c1ccncc1)CO2 (centres undefined) | – | 14.6µM | – | –
Fc1ccc(NCc2nnc(SCc3nnc(-c4ccccc4)o3)n2Cc2ccccc2)cc1 | – | 16µM | – | –
CCOc1ccc(C(=O)c2oc3ccccc3c2NC(=O)c2cc(=O)c3ccc(C)cc3o2)cc1 | · | · | – | ·
CCOC(=O)c1sc(NC(=O)c2cccnc2)c(C#N)c1C | – | 18µM | – | –
Cc1cccc(N2CCN(C(=O)C3CCCCC3)CC2)c1C | – | ? | – | –
CCc1ccccc1NC(=O)c1ccc2nc(C(C)C)oc2c1 | · | · | – | ·
Cc1sc(NC(=O)c2cccs2)c(C(N)=O)c1C | – | ? | 10µM | –
SMILES | BRCA1 expr up | ELG1 repair inh | Nrf2 ARE act | IL2 activator
COc1ccc(/C=C2/SC(=S)N(CCCC(=O)Nc3ccc(O)cc3)C2=O)cc1OC | – | ? | – | 85
CCN(CC)C(=O)CCc1nnc(Cc2cccc(C(F)(F)F)c2)o1 | 10µM | – | – | –
CCOc1ccccc1NC(=O)NCc1noc2ccc(C)cc12 | · | · | – | ·
O=C(CSc1nnnn1Cc1ccccc1)c1ccc(F)cc1 | ? | – | – | –
CCn1cc(C(=O)NC(C)CCc2ccccc2)c(=O)c2cc(S(=O)(=O)N(C)C)ccc21 (centres undefined) | – | 21µM | – | –
CC(C)C(NC(=O)C1CCCCC1)C(=O)Nc1ccc2c(c1)OCCO2 (centres undefined) | 4.5µM | ? | – | –
COc1ccc(NC(=O)CN(c2ccccc2OC)S(C)(=O)=O)c(OC)c1 | – | · | – | ·
CCn1c(=O)n(CC)c2cc(N3CCCC3)c(NC(=O)c3ccccc3OC)cc21 | – | ? | – | –
COc1ccc(CCC(=O)Nc2nc(-c3ccncc3)cs2)cc1 | · | – | · | ·
Cn1ncc2c(NCc3ccco3)ncnc21 | – | · | · | ·
C[C@H](CO)N1C[C@H](C)[C@@H](CN(C)S(=O)(=O)c2ccccc2)Oc2ccc(NS(=O)(=O)c3ccc(F)cc3)cc2C1=O | – | ? | – | –
COc1ccc(N2CCN(S(=O)(=O)c3ccc(OC)c(-c4noc(C)n4)c3)CC2)cc1 | – | · | – | ·
CCOC(=O)c1ccc(N2C(=O)c3n[nH]c(-c4ccco4)c3C2c2cccc([N+](=O)[O-])c2)cc1 (centres undefined) | – | 18µM | – | –
Cc1ccc(S(=O)(=O)c2cn(Cc3ccccc3)c3cc(N4CCCC4)c(F)cc3c2=O)cc1C | · | · | – | ·
C[n+]1c2n(c3ccccc31)N=C(c1ccccc1)CS2 | – | 5.8µM! | 8.9µM | –
